Laboratory results: the supplement of paper PMC10849652
About 7,900 targets were measured; listed, in parts, are those with a hit and a random draw of the rest. About 0.6% of all pairs of compound and target were hits.

Compound: c1cn2cc(-c3ccc4cn[nH]c4c3)nc(Nc3ccc(N4CCOCC4)cc3)c2n1 [entospletinib]
Assay: log2 fold change, soluble protein after heating vs DMSO (PISA); higher = thermal stabilisation; K562 cells, 10 uM, 30 min; active = over 0.2 and 3.5 SD of the protein, either way, in both replicates (recomputed)
In short: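 K562 cells at 2×10^6 cells/mL were treated with 10 μM compound for 30 min. Aliquots were heated for 3 min across 48°C-58°C, pooled, and extracted in PBS with 0.5% NP-40 at 4°C; soluble protein was the supernatant after 21,000xg for 90 min. Soluble protein was quantified by TMTpro 16plex LC-MS/MS with channel sums equalised, and reported as log2 fold change in thermal stability against DMSO controls, with values from duplicates.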

Chain of UniProt Q9NZN4 (Q9NZN4 whole entry, looked up): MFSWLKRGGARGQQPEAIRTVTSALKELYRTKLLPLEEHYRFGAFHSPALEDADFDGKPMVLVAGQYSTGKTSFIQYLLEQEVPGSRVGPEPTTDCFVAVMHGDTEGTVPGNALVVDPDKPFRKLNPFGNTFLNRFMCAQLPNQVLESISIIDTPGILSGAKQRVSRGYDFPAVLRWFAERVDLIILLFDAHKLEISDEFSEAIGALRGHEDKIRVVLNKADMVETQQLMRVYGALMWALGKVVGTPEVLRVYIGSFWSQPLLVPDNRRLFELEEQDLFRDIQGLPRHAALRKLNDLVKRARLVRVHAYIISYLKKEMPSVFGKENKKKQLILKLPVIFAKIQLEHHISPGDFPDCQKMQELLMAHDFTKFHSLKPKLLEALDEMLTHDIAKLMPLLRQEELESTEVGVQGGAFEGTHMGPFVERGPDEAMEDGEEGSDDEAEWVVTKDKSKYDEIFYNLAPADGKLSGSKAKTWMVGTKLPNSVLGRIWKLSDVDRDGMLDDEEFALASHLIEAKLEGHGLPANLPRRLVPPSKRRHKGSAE
Chain of UniProt Q9NXW2 (Q9NXW2 whole entry, looked up): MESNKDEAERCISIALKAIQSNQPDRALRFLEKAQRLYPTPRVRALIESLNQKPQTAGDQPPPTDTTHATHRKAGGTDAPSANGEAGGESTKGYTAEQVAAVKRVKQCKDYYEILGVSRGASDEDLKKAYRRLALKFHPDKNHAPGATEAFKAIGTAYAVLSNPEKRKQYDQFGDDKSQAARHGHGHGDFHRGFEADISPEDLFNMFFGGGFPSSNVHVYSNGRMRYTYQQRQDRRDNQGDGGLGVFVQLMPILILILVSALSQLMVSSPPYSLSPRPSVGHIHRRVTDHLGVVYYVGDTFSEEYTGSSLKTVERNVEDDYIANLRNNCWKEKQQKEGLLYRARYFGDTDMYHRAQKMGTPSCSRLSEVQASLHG
Chain of UniProt P35222 (P35222 whole entry, looked up): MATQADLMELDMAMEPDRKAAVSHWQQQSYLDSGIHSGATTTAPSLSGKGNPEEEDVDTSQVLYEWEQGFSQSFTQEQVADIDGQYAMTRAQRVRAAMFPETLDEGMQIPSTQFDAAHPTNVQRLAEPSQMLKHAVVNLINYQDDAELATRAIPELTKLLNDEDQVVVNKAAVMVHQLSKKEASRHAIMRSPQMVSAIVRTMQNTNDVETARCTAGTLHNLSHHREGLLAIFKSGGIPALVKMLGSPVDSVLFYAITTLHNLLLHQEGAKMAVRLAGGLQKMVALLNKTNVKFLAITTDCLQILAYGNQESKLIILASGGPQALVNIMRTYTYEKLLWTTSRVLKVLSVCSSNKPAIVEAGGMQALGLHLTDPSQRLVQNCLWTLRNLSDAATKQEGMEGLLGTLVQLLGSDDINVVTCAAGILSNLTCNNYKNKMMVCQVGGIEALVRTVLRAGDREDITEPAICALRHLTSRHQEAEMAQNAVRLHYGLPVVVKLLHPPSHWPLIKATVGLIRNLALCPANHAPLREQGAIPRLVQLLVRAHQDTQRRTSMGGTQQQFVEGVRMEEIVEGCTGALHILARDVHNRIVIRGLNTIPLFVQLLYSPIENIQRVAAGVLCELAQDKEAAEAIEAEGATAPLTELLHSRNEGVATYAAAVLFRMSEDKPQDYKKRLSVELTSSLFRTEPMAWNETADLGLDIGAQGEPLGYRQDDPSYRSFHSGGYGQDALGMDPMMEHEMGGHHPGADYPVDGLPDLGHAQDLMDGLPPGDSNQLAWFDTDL
Chain of UniProt Q96A65 (Q96A65 whole entry, looked up): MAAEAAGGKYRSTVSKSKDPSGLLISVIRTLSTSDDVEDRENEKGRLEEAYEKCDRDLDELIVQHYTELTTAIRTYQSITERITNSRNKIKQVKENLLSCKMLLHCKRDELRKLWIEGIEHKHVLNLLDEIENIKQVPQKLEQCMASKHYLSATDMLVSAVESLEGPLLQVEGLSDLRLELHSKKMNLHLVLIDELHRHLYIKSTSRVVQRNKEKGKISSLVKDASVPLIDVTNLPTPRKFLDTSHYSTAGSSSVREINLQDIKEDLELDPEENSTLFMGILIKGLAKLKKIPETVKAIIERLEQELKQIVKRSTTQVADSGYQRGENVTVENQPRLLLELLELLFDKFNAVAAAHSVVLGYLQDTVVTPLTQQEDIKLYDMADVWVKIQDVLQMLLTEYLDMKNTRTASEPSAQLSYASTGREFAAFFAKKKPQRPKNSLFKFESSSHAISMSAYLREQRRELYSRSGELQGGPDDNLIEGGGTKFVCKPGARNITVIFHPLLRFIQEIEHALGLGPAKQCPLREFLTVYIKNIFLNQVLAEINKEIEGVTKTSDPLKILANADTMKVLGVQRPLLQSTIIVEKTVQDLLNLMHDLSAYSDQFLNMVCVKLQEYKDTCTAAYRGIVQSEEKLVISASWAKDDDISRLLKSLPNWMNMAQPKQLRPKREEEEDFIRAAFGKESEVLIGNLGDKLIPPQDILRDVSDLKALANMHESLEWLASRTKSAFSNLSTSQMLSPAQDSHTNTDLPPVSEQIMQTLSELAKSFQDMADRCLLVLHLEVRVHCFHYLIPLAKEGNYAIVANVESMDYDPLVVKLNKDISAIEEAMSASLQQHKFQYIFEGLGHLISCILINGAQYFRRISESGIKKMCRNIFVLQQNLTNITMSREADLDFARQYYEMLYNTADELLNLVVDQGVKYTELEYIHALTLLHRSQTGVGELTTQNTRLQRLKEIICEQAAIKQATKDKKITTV
Chain of UniProt Q8N3D4 (Q8N3D4 whole entry, looked up): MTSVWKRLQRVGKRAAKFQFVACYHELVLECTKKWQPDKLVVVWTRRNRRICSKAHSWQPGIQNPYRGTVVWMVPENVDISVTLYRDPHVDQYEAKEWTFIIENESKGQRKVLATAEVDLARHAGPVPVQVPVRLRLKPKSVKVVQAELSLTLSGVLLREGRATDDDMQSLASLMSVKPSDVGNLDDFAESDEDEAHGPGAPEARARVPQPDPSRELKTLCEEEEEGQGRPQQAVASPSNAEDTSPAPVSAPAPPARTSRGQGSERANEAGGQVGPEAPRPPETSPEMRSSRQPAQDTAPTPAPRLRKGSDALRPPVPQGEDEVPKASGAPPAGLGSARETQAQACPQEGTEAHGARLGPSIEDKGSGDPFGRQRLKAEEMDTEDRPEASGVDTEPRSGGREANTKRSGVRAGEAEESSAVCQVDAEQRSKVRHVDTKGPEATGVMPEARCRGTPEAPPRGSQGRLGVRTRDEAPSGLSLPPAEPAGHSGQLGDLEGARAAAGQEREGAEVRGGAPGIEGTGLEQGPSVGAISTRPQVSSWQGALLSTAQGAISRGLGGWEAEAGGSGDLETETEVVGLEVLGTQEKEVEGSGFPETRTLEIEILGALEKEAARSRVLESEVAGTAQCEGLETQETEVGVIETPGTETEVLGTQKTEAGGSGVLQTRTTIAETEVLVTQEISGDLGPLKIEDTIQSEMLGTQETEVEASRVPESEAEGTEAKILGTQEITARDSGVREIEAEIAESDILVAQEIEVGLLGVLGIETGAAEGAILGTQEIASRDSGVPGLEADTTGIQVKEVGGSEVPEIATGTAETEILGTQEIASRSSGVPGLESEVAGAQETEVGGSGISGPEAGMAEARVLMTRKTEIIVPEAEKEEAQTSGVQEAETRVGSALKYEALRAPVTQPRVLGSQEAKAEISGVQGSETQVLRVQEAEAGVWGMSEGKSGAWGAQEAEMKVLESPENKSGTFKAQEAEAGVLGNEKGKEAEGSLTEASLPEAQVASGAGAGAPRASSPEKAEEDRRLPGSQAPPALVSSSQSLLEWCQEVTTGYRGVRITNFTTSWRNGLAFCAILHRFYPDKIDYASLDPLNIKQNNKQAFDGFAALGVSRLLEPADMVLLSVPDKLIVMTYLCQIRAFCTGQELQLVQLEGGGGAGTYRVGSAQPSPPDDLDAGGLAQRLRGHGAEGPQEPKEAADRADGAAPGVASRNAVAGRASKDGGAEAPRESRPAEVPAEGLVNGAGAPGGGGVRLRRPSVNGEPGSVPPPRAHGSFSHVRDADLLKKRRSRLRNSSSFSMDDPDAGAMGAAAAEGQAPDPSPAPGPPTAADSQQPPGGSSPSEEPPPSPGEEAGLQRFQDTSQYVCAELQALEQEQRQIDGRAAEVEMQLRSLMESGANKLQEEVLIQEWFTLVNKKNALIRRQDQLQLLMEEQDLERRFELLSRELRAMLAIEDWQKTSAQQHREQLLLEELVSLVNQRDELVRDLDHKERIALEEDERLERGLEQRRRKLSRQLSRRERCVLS
Chain of UniProt P13498 (P13498 whole entry, looked up): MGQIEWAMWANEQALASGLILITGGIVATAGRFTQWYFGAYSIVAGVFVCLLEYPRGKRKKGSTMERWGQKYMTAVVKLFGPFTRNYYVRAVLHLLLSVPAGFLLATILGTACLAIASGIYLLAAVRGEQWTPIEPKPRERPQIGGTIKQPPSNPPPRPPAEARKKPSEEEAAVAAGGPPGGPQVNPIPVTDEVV
Chain of UniProt Q9C073 (Q9C073 whole entry, looked up): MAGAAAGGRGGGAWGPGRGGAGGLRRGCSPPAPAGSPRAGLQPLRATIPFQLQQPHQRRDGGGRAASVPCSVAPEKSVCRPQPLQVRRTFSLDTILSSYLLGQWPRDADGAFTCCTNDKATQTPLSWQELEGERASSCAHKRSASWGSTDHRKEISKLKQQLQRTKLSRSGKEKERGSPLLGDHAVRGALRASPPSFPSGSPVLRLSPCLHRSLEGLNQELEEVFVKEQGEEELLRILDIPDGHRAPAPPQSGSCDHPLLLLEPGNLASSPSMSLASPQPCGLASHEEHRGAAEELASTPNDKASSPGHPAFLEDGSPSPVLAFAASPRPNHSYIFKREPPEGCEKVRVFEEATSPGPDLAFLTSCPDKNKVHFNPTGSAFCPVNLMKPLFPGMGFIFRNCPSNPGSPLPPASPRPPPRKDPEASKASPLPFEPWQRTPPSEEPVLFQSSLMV
Chain of UniProt O60888 (O60888 whole entry, looked up): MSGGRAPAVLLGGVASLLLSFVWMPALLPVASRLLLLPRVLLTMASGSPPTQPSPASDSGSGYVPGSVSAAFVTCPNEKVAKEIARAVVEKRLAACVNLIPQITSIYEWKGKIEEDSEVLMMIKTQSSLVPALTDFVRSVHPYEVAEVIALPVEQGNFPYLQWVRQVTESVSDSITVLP

log2 fold change, inactive:
DMXL1 (UniProt Q9Y485) 0.04
DNAJB1 (UniProt P25685) -0.085
EEA1 (UniProt Q15075) -0.005
DDX4 (UniProt Q9NQI0) 0.276
CWF19L2 (UniProt Q2TBE0) -0.162
ERCC6 (UniProt Q03468) 0.045
FAM118A (UniProt Q9NWS6) 0.248
ELOVL1 (UniProt Q9BW60) -0.007
DCTN1 isoform 4 (UniProt Q14203) 0.061
CWC27 (UniProt Q6UX04) -0.019
EHD2 (UniProt Q9NZN4) -0.038
CTNNB1 (UniProt P35222) -0.212
CTNNBL1 (UniProt Q8WYA6) 0.069
ENTPD7 (UniProt Q9NQZ7) 0.096
CUEDC2 (UniProt Q9H467) 0.01
EHBP1L1 (UniProt Q8N3D4) -0.013
DMAC1 (UniProt Q96GE9) 0.073
EIF4E2 (UniProt O60573) -0.107
DDX46 (UniProt Q7L014) -0.043
ESYT1 isoform 2 (UniProt Q9BSJ8) 0.003
FAM117A (UniProt Q9C073) 0.067
DNAJB12 (UniProt Q9NXW2) 0.01
CYBA (UniProt P13498) 0.069
FAAP100 (UniProt Q0VG06) 0.003
DAG1 (UniProt Q14118) 0.003
EXOC4 (UniProt Q96A65) -0.067
DTWD2 (UniProt Q8NBA8) 0.127
DCAF10 (UniProt Q5QP82) 0.307
EBNA1BP2 (UniProt Q99848) 0.031
EIF3J (UniProt O75822) -0.005
DDB1 isoform 2 (UniProt Q16531) 0.162
CUTA isoform 2 (UniProt O60888) -0.027
FAM177A1 isoform 2 (UniProt Q8N128) 0.05
CTSH (UniProt P09668) -0.021
